# Compound activity (PubChem BioAssay)
# In the library only some 0.39% were active in any assay of this set; here they are far more common.
# TRPV1 ag: human TRPV1 agonism; Q8NER1; TRPV1-expressing cells, Fluo-8 calcium influx, agonist mode; activation, % at 8.33 µM; 0.19% of 320,000 active; AID 540275; in the data active = activation above about 80%; inconclusive = between about 30% and that limit; also: 0% is about no effect
#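 Cells expressing TRPV1 were dye-loaded with Fluo-8 and read kinetically: 10 s baseline, 3 min after compound (agonist portion), then 2 min after EC20 capsaicin (allosteric enhancer portion). Calcium-bound dye fluorescence at 480/520 nm.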
# CBFb RUNX1 block: CBF-beta/RUNX1 interaction disruption; AID 1477; 230,000 tested, under 10 active; AlphaScreen CBFb-His/RUNX1-biotin binding, biochemical; Q01196+Q13951; Potency, µM (doses to about 59.8 µM), inactives show top-dose activity, negative = inhibition, most hits filed as inhibitors; also: % of control where 0% means no effect
#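 Room-temperature protein-protein interaction test with 30 nM each of His-tagged CBF-beta and biotinylated RUNX1, 15 min with compound, then 90 min with nickel plus streptavidin beads. Signal read in AlphaScreen mode.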
# AT treatment: candidate therapy for ataxia-telangiectasia | F2112 A-T fibroblasts, KAP-1 phosphorylation AlphaLISA; neocarzinostatin DNA damage 30 min before lysis | Potency, µM (series often up to 57.5 µM), for the others: at the highest dose activation, actives largely listed as activators | 0.19% of 320,000 active; also: potency is read from the fitted curve at half-maximal effect; % of control where 0% means no effect; nearly all actives have a fitted effect of over 45% in size
#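 ATM-like activity read as KAP-1 phosphorylation via AlphaLISA donor/acceptor antibody pairs after lysis and 6 hr at 25C. Cells were ATM-null patient fibroblasts (F2112, hTERT), dosed 60 min, then exposed to the DSB inducer NCS for 30 min.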
# Anesthetic bind: binds horse apoferritin like a general anesthetic. apoferritin/1-aminoanthracene competitive binding, fluorescence. P02791. Potency, µM (highest dose often 77.5 µM), without a hit: top-dose activity change, negative = displacement, most hits filed as inhibitors. 0.074% of 350,000 active. AID 485281; also: potency is read from the fitted curve at half-maximal effect; % is scaled to controls: 0 for no effect and ±100 for the full control effect; nearly all actives have a fitted effect of over 20% in size
# Target sequence (P02791 2-175 limits assumed): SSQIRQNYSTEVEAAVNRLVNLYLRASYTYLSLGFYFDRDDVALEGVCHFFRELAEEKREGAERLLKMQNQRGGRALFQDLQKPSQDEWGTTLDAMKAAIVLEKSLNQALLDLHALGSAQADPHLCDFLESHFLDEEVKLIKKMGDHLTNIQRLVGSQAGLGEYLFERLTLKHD
#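 Horse-spleen apoferritin (10 uM) was mixed with 50% saturated 1-aminoanthracene in PBS, exposed to compounds for 10 min at room temperature, and read for fluorescence (ex 380 nm, em 535 nm). Competitive displacement was fitted with a four-parameter Hill equation.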
# TRPV1 potentiator: enhances activation of the human vanilloid receptor TRPV1; Q8NER1; TRPV1-expressing cells, Fluo-8 calcium influx, capsaicin EC20 potentiation; potentiation, % at 8.33 µM; 0.02% of 320,000 active; AID 540277; in the data active = potentiation above about 80%; inconclusive = between about 30% and that limit; also: 0% is about no effect
#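 Fluo-8 calcium influx in TRPV1-expressing cells, kinetic read (ex 480/em 520 nm). Compound added and read 3 min for agonist activity, followed by capsaicin at EC20 final and 2 min further read for enhancement.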
# Starred values were filed as active, the others as inactive; i = inactive; ? = inconclusive; . = no result given; [ ] = remark or other dose. Unless noted, calls follow the shape of the dose curve; as a rule, active = well fitted curve in the direction sought with a large enough effect; inconclusive = small, poorly fitted or top-dose-only effect, or another doubt; inactive = no such curve, though single readings can be large; an effect the other way counts as inactive or inconclusive.
SMILES,TRPV1 ag,CBFb RUNX1 block,AT treatment,Anesthetic bind,TRPV1 potentiator
Cc1ccc(C(=O)NCCc2c[nH]c3ccccc23)c(C)c1,0.1,.,25.1µM*,-5.4%,11.4
CC(C)c1ccc(/C=N\NC(=O)c2ccc(Cn3cccn3)o2)cc1,82.3*,2.8%,1.3%,-0.9%,8.2
CC1(c2ccc(OC(F)F)cc2)NC(=O)N(CC(=O)Nc2ccc3[nH]c(=O)[nH]c3c2)C1=O (stereo not drawn),-6.6,.,7.1%,.,80.9*
O=C(O)c1ccc(CSc2nc3ccccc3c(=O)n2-c2ccccc2)cc1,0.1,.,-7.6%,0.1%,-2.7
C[C@@H]1C[C@](C)(C(=O)c2ccco2)C=C1c1ccco1,.,-13.3%,.,.,.
Cc1ccccc1NCc1ccccc1O,1.5,-12.0%,6.3%,17.8µM*,-7.1
COc1ccc2c(c1)CCc1c-2n[nH]c1C(=O)NCCC(C)C,8.7,.,11.8%,-8.9%,?
N#CC1(c2ccc(NC(=O)c3ccccc3)cc2)CCCC1,?,2.9%,-6.0%,-13.2%,-28.5
O=C(NCC(Cl)c1ccc2ccccc2c1)c1c(F)cccc1F (stereo not drawn),2.9,.,20µM*,-18.1%,-1.1
CC(C)CNc1nc(C#N)nc(Nc2ccccc2)n1,.,.,.,-0.3%,.
C=C(C)CC(C)(C)C,.,0.5%,.,5.5%,.
COc1cccc(NC(=S)NCc2ccc(F)cc2)c1,?,.,9.4%,-10.6%,-17.4
Nc1ccccc1NC(=O)c1ccc(CNC(=O)OCc2cccnc2)cc1,.,23.0%,.,-5.6%,.
CN1CCN(C2=C(NS(=O)(=O)c3cccs3)C(=O)c3ccccc3C2=O)CC1,-0.3,0.7%,7.0%,-9.9%,-4.6
COc1ccc2nc(C)cc(Sc3nc4ccccc4s3)c2c1,?,0.9%,22.4µM*,?,-6.0
CCCCC/C=C\C\C=C/C=C/C=C/[C@@H](SCC(N)C(=O)NCC(=O)O)[C@@H](O)CCCC(=O)O (stereo partly drawn),.,3.1%,.,.,.
COc1ccccc1-n1cc(C(=O)NCC(=O)N2CCN(c3ccccn3)CC2)c2ccccc2c1=O,-0.3,5.3%,22.4µM*,-14.6%,15.5
FC(F)(F)c1cccc(OCC2CNC(=S)O2)c1 (stereo not drawn),12.0,4.9%,10µM*,-4.4%,-11.0
CCc1nnc(NC(=O)C(CC)c2ccccc2)s1 (stereo not drawn),0.8,9.6%,-2.0%,-8.9%,-0.9
c1ccc(C2CC(c3cccs3)=NN2c2ccccc2)cc1 (stereo not drawn),5.1,?,20µM*,21.7%,-4.9
O=Cc1ccc(N2N=C(c3ccccc3)CC2c2ccccc2)cc1 (stereo not drawn),24.5,.,33.7%,57.4%,-18.2
CCC(C)c1cc([N+](=O)[O-])cc([N+](=O)[O-])c1OC(=O)OC(C)C (stereo not drawn),.,?,.,-0.6%,.
COc1cccc(CNC(=S)Nc2ccc(Cl)cc2C)c1,80.6*,.,3.2%,-7.3%,-23.3
S=c1[nH]nc(COc2ccccc2)n1/N=C/c1ccccc1Cl,17.9,.,5.01µM*,-20.5%,-5.2
COc1ccc(C2=Nn3c(nnc3-c3ccccc3OC)SC2)c(OC)c1,.,4.4%,.,-7.5%,.
SMILES,TRPV1 ag,CBFb RUNX1 block,AT treatment,Anesthetic bind,TRPV1 potentiator
Fc1ccc(C2CC(c3cccs3)=NN2c2ccccc2)cc1 (stereo not drawn),1.8,?,31.6µM*,130.0%,15.3
COc1ccccc1C1CC(c2ccco2)=NN1c1ccccc1 (stereo not drawn),-1.7,?,20µM*,86.8%,-11.1
CC(C)CN(CC(C)C)S(=O)(=O)N1CCC(C(=O)NC2CCCCCCC2)CC1,83.7*,2.5%,7.0%,4.1%,5.4
COc1ccc2c(c1)CCc1c(C(=O)N3CCOCC3)noc1-2,81.2*,0.4%,7.1%,-4.3%,-14.5
COC(=O)c1cn(NC(=O)c2ccc(OC)c(OC)c2)c(=O)c2ccccc12,-1.5,16.9%,6.9%,2.6%,?
COc1ccc(CNc2nc(NCc3ccc(OC)cc3)c3ncn(C4CCCCC4)c3n2)cc1,.,?,.,166.7%,.
C=CC1=C2C=C(C3CC3)N(CCCCO)C=C2C(=O)C(C)(OC(=O)c2ccco2)C1=O (stereo not drawn),.,-2.1%[13.1 µM],.,.,.
O=C(O)c1ccccc1OS(=O)(=O)O,.,22.8%,.,4.3%,.
O=C(CCc1c[nH]c2ccccc12)NCCc1ccccc1,?,.,3.2%,-9.7%,-10.9
CCCCCCCCCn1ccc(=N)cc1,4.7,6.9%,3.16µM*,-13.3%,-4.9
Cc1ccc(N2CCN(C(=O)Nc3cccc([N+](=O)[O-])c3)CC2C)cc1 (stereo not drawn),82.9*,-3.6%,-3.7%,?,1.0
O=C(NC(=S)NC1CCN(Cc2ccccc2)CC1)c1ccc(F)cc1,4.5,.,1.41µM*,-10.6%,-13.5
COc1cc(/C=C2\SC(=O)N(c3ccccc3Cl)C2=O)cc([N+](=O)[O-])c1O,-1.6,.,-5.3%,17.8µM*,-12.7
Cc1cccc(NC(=O)c2ccc(S(=O)(=O)C(F)F)cc2)c1C,86.5*,8.1%,9.0%,1.4%,12.0
COCCN(C(=S)Nc1ccc(C)c(C)c1)C(C)c1ccco1 (stereo not drawn),4.2,3.1%,2.2%,?,0.1
CCn1nc(NC(=O)CC(C)C)c2cc3ccc(C)cc3nc21,0.4,.,20µM*,41.8%,?
CN1C(=O)/C(=C/c2cccc(Cl)c2)Sc2ccc(C(=O)NCc3cccnc3)cc21,-9.8,4.5%,4.4%,-17.0%,82.4*
COc1ccc(CCn2c(S)nc3ccccc3c2=O)cc1,6.3,.,1.78µM*,6.0%,-7.0
COc1ccc(CNC(=O)COc2cc3c(c4oc(=O)cc(C)c24)CCC(C)(C)O3)cc1OC,80.7*,.,-8.8%,?,4.7
S=c1[nH]nc(COc2ccccc2)n1/N=C/c1cccc(Cl)c1Cl,1.6,.,-5.0%,-21.8%,13.9
